Bioassay records: PubChem, Broad Institute
This is one part of a sample in which hits are shown more often than they occur.
aSyn UTR act – Activators working through SNCA 5'UTR binding (MLPCN) | alpha-synuclein 5'UTR reporter, activators screen | activity score, % (tested at 7.5 µM), hits read low | 300,000 tested, 7.1% active | AID 1814; in the data active = activity score below about -60%
Hits are given with their value; - = inactive.

SMILES	aSyn UTR act
COc1ccc(C(=O)Nc2ccccc2C(=O)N/N=C/c2cccc3ccccc23)cc1	-169
CCN(CC)CC(=O)Nc1ccc(C)cc1Br	-77
Cn1ccs/c1=N\C(=O)Nc1ccccc1	-128.4
Cn1nnnc1SCC(=O)Nc1ccc2c(c1)OCCO2	-86
CCc1ccc(OCC(=O)NCc2ccco2)c(Br)c1	-70
COc1cccc(NC(=O)c2nn(C)cc2Br)c1	-105
OC[C@H]1O[C@@H](n2cnc3c(Nc4ccccc4)ncnc32)[C@H](O)[C@@H]1O	-79
O=C(NC(=S)Nc1ccc(CN2CCCCC2)cc1)c1cccc(OCc2ccccc2)c1	-65
CN1CCC(=NOc2ccc([N+](=O)[O-])cc2)CC1	-93
O=C(/C=C/c1ccc(O)c([N+](=O)[O-])c1)c1ccc2ccccc2c1	-124.1
O=C(Cn1sc2ccccc2c1=O)NC12CC3CC(CC(C3)C1)C2	-92
COc1ccc(/C=N\n2nnc3ccccc32)cc1	-
O=C(/C=C/c1cccs1)Nc1ccncc1	-126
COC(=O)CSc1nc2ccccn2c(=O)c1C=O	-173
Cc1ccccc1NC(=O)Nc1ccc2c(c1)OCO2	-129
CCc1[nH]nc(C(=O)N/N=C/c2ccncc2)c1C	-70.3
CN(C)CCCN(C(=O)CCc1ccccc1)c1nc2ccc(F)cc2s1	-70.3
O=C(NCCSc1ccccc1)c1ccc(Br)cc1	-67
COc1ccc2oc(=O)c(C(=O)N3CCN(c4ccccc4C)CC3)cc2c1	-157.3
O=[N+]([O-])c1cc(Cl)ccc1-c1nc(-c2ccncc2)no1	-143
CN(C)c1nc2ccc(OCCN3CCCCC3)cc2s1	-70.8
CCCCN1CN=C(Nc2nc3ccccc3o2)NC1	-136
O=[N+]([O-])c1ccc2nc(-c3ccccc3)n(OCc3ccc(Cl)cc3)c2c1	-87
CCCNC(=S)Nc1ccc(Nc2ccccc2)cc1	-87
Cn1cccc1C(=O)NCCc1ccc(Cl)cc1	-162
SMILES	aSyn UTR act
CCOc1ccc(N=NC2C(=O)N(C(N)=S)N=C2C)cc1 (configuration not stated)	-142
c1ccc(N2CCN(c3ncccn3)CC2)cc1	-68
Clc1ncccc1-c1nc2ccccc2s1	-149
O=C(N/N=C/c1cn(-c2ccccc2)nc1-c1cc2ccccc2o1)c1ccccc1Br	-115
NC(=O)c1ccccc1-c1nc(-c2ccccc2)no1	-82
COc1ccccc1-c1nnc(SCC(=O)Nc2ccc(Cl)cc2Cl)o1	-83.1
Cc1ccc(OCc2cc(C(=O)N(CCO)Cc3cccs3)no2)cc1C	-81
Cc1ccc2nc(NC(=S)NC(=O)c3cccs3)sc2c1	-104
CC(=O)Oc1ccc(C)cc1-n1nc2ccccc2n1	-211.9
CCN1CCN(c2ncnc3c2cnn3-c2ccc(Cl)cc2)CC1	-63
Nc1c(-c2ccc(Cl)cc2)cnn1-c1cccc(C(F)(F)F)c1	-102
O=Nc1c2nc3ccccc3n(O)c-2c2ccccc12	-129
C=CCN1C(=O)CS/C1=N\N=C\c1cccc([N+](=O)[O-])c1	-73
O=C(O)C(=O)/C(=C\c1ccc([N+](=O)[O-])cc1)c1ccc2ccccc2n1	-88.4
CN(C)c1ccc(P(=O)(Nc2ccc([N+](=O)[O-])cc2)N2CCOCC2)c(NC(=O)c2cccs2)c1 (configuration not stated)	-66
O=C(NCc1csc(-c2ccccc2)n1)c1cc(F)cc2c1OCOC2	-113
Cc1nn(C)c(=O)n1-c1ccc(OCc2ccccc2)cc1	-104
COc1ccc(N(C)C2=NS(=O)(=O)c3ccccc32)cc1	-70
COc1ccccc1NC(=O)COc1ccccc1	-91.4
CC1CCN(C(=O)Cn2nnc(-c3cccs3)n2)CC1	-131
CCOC(=O)N1CCN(C(=O)c2cc(COc3ccc(OC)cc3Cl)on2)CC1	-62
O=C(Nc1ccc2ccccc2n1)c1ccccc1Br	-146.2
CSc1nc2ccc(NC(=O)CSc3nnc(N)s3)cc2s1	-119
[O-]/[N+](=C\C=C\c1ccccc1)c1ccccc1	-181.8
C=CCNC(=O)c1c(Br)cnn1-c1ccc(C)cc1	-88
SMILES	aSyn UTR act
Cc1cc(-n2c(C)cc(C(=O)CCl)c2C)no1	-
O=C(/C=C/c1cn(-c2ccccc2)nc1-c1cccnc1)c1ccco1	-63
O=C(/C=C/c1ccccc1[N+](=O)[O-])NCCN1C(=O)S/C(=C\c2ccc(F)cc2)C1=O	-113
COC(=O)c1ccc(Sc2ccc(C)cc2)c(N)c1	-140.7
Cc1cc(O)c(NC(=O)c2ccco2)cc1C	-98.1
COc1cccc(C2=CC(c3cccc(OC)c3OC)n3nnnc3N2)c1 (configuration not stated)	-295
O=C(Nc1ccc(NC(=O)c2ccc([N+](=O)[O-])o2)cc1Cl)c1ccco1	-173
COn1c(-c2ccc(Cl)cc2)nc2ncccc21	-106.6
O=C(Nc1nc(-c2cc(Cl)sc2Cl)cs1)c1ccccc1	-85
Cc1ccc2c(c1)C1CN(C)CCC1N2C(=O)COc1ccc(N(C)C(=O)C(C)(C)C)cc1 (configuration not stated)	-67
CCCNC(=O)c1c(O)c2c([nH]c1=O)CCCC2	-77
COc1nccnc1NS(=O)(=O)c1ccc(NCc2cc(Br)ccc2O)cc1	-83.1
COc1cccc(NC(=O)NC2CCCCCCC2)c1	-132.3
O=c1c(-c2nc3ccccc3s2)cccn1Cc1ccc(Cl)cc1	-111
CC1CCc2c(nc3sc4c(c3c2N)CCCC4)C1 (configuration not stated)	-125
CCOC(=O)c1cnc(SCc2cccc(C)c2)nc1N	-89.3
N#Cc1nc(-c2cccs2)oc1NCCc1ccccc1	-111.3
CCc1ccccc1NC(=O)c1cnc2scc(C)n2c1=O	-98.8
Oc1ccc(Br)cc1/C=N/N1CCCCC1	-221
O=C(CNC(=O)c1ccccc1F)N/N=C/c1ccc2c(c1)OCO2	-98.3
O=C(Nc1ccc2[nH]c(=S)sc2c1)c1ccccc1	-138
CCCCOc1ccc(-c2csc(N)n2)cc1[N+](=O)[O-]	-141
C=CCOc1ccc(/C(O)=C2/C(=O)C(=O)N(CCCn3ccnc3)C2c2cccs2)cc1 (configuration not stated)	-82
O=c1oc2ccccc2cc1-c1nnc(-c2cccc(Br)c2)o1	-98
Cc1cccc(N/N=C2/COC(C)(C)CC2=O)c1	-101.4
SMILES	aSyn UTR act
CCOc1ccc(N=C(/C(C(=O)C(=O)N2CCOCC2)=C(\O)c2ccccc2)c2ccccc2)cc1	-151
O=C(O)c1ccc2oc(SCC(=O)N3CCCCC3)nc2c1	-88
N#C/C(=C\c1ccc(OCc2ccccc2)cc1)C(N)=O	-92
O=[N+]([O-])c1cc(-c2cnc3ccccc3n2)ccc1Oc1ccc(F)cc1	-150
O=[N+]([O-])c1ccccc1OCCOc1ccccc1[N+](=O)[O-]	-138.5
O=C(NC(=S)Nc1ccc(N2CCOCC2)cc1)c1ccco1	-108
O=C(Nc1ccn(-c2ccccc2)n1)c1ccccc1Br	-161.5
Cn1cnnc1SCC(=O)Nc1ccc2nc(SCc3ccccc3F)sc2c1	-163
O=C(N/N=C/c1ccc(OC(=O)c2ccco2)cc1)c1ccccn1	-123
O=C(CCCN1C(=O)/C(=C/c2ccccc2Cl)SC1=S)NNC(=O)c1ccccc1Cl	-
CSc1cccc(NC(=O)Nc2ccc(Cl)cc2)c1	-97
CC1=NN(C(N)=S)C(=O)C1N=Nc1ccc(F)cc1 (configuration not stated)	-89
